Unmarked numbers belong to inactive results. Inconclusive results are not listed. The source made the active and inactive calls. The call rests on the fitted dose curve; in most records, active means well fitted curve in the direction sought with a large enough effect in the repeat runs; inconclusive means weak or mixed curves; inactive means no such curve, though single readings can be large; an effect the other way counts as inactive or inconclusive.

A short description of assay [1]: Caspase-3/7 induction in HepG2 cells by small molecules, qHTS assay (AID 1346978). Further: nearly all actives have a fitted effect of over 15% in size. In a few lines: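 Wild-type HepG2 cells (2,000/well) were settled 5 h at 37 C, 5% CO2, then exposed to compounds in DMSO for 17 h. Caspase-3/7 activity was read by luminescence 30 min after adding Caspase-Glo 3/7 reagent at room temperature.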
The nature of assay [2]: Caspase-3/7 induction in CHO-K1 cells by small molecules, qHTS cell viability counter screen (AID 1346979). Further: nearly all actives have a fitted effect of over 35% in size. Further: potency means the concentration at half of the fitted maximal effect. In a few lines: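 Wild-type CHO-K1 cells (1,500/well) treated with compound after 5 h plating; after 16 h at 37C, viability read as CellTiter-Fluor fluorescence following 1 h reagent incubation, in the same wells as the caspase read.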
A short description of assay [3]: Caspase-3/7 induction in CHO-K1 cells by small molecules, qHTS assay (AID 1346980). Further: nearly all actives have a fitted effect of over 15% in size. In a few lines:
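Wild-type cells were seeded at 1,500 per well and settled 5 hr at 37 C, 5% CO2, then exposed to DMSO-dissolved compounds for 17 hr. Caspase-Glo 3/7 reagent was added, and luminescence was read after 30min at room temperature.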

The nature of assay [4]: Caspase-3/7 induction in HepG2 cells by small molecules, qHTS cell viability counter screen (AID 1346981). Further: series mostly up to about 92 µM; nearly all actives have a fitted effect of over 30% in size. In a few lines: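 Steps: seed 2,000 HepG2 cells per well; incubate 5 hr at 37 C; pin-add compounds in DMSO; incubate 16 hr; add CellTiter-Fluor; after 1 hr at 37 C and 5% CO2, read fluorescence.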
On the technique in general: qHTS replaces the single test concentration by a dilution series.

The target of assay [5] is Nuclear receptor subfamily 1 group I member 2 (Homo sapiens) (UniProt O75469). As to the kind of experiment: Human pregnane X receptor (PXR) small molecule agonists, qHTS assay (AID 1346982). Further: nearly all actives have a fitted effect of over 35% in size. Further: potency means the concentration at half of the fitted maximal effect. In a few lines: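 Agonist mode qHTS: PXR-Luc HepG2 cells plated 5 hr before DMSO-dissolved compounds were pinned in, cultured 24 hr at 37 C, 5% CO2; ONE-Glo luminescence readout.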
Nuclear receptor subfamily 1 group I member 2 (Homo sapiens), sequence (O75469 whole entry, looked up): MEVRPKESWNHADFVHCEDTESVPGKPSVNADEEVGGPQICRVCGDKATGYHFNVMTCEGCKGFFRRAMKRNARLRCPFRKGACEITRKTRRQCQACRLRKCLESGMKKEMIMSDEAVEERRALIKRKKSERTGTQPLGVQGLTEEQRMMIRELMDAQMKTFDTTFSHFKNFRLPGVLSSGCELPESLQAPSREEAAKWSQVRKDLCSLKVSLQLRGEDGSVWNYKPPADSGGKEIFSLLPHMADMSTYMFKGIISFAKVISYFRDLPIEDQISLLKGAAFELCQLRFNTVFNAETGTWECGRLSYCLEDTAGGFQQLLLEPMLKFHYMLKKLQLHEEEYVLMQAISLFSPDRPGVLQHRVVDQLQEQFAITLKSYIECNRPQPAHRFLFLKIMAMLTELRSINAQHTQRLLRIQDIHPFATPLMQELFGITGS

Assay [6] deals with Cytochrome P450 2D6 (Homo sapiens) (UniProt P10635). As to the kind of experiment: Cytochrome P450 Family 2 Subfamily D Member 6 (CYP2D6) small molecule antagonists: luciferase reporter qHTS assay (AID 1671196). Further: series mostly up to about 120 µM; nearly all actives have a fitted effect of over 50% in size. In a few lines:
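P450-Glo format: CYP2D6 converts a proluciferin substrate to luciferin in an NADPH-driven reaction lasting 1 h at room temperature. Light output, proportional to CYP2D6 activity, reflects interference by test chemicals.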
(In general: In a reporter assay the amount or activity of a reporter protein is the signal.)

Assay [7] addresses Cytochrome P450 2C19 (Homo sapiens) (UniProt P33261). As to the kind of experiment: Cytochrome P450 Family 2 Subfamily C Member 19 (CYP2C19) small molecule antagonists: luciferase reporter qHTS assay (AID 1671197). Further: nearly all actives have a fitted effect of over 65% in size. Further: potency means the concentration at half of the fitted maximal effect. On activity change, negative = inhibition: series mostly up to about 120 µM. In a few lines:
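Luminescent readout of CYP2C19 activity: luciferin product detected 20 min after adding detection reagent. Before that, compound and enzyme-substrate mix preincubated 10 min at room temperature; NADPH-regenerating system started a 1 h, 37C reaction. Ketoconazole as positive control.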

In assay [8] the target is Cytochrome P450 2C9 (Homo sapiens) (UniProt P11712). As to the kind of experiment: Cytochrome P450 Family 2 Subfamily C Member 9 (CYP2C9) small molecule antagonists: luciferase reporter qHTS assay (AID 1671198). Further: nearly all actives have a fitted effect of over 50% in size. Further: potency means the concentration at half of the fitted maximal effect. On activity change, negative = inhibition: series mostly up to about 120 µM. In a few lines:
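CYP2C9 activity was measured with a P450-Glo proluciferin substrate. Enzyme–substrate mix was held with compound for 10 min at room temperature, then NADPH regeneration solution was added for 1 h at 37C. Luciferin product was read as luminescence.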

Assay [9] addresses Voltage-gated inwardly rectifying potassium channel KCNH2 (Homo sapiens) (UniProt Q12809). As to the kind of experiment: Human Ether-a-go-go-Related Gene (hERG) channel small molecule antagonists: fluorescence cell-based qHTS assay (AID 1671200).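 Further: hERG-expressing U2OS cells given a thallium stimulus after FluxOR II dye loading; series mostly up to about 77 µM; nearly all actives have a fitted effect of over 50% in size.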 In a few lines: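 hERG-U2OS cells plated overnight at 37 C, loaded with FluxOR II dye 1 h at RT in dark; after 10 min, thallium stimulus added. Fluorescence (480/540 nm) read kinetically for 2 min at 1 s intervals.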
(In general: hERG is a cardiac potassium channel; its block is linked to QT prolongation.)

Assay [10] addresses Cytochrome P450 3A4 (Homo sapiens) (UniProt P08684). As to the kind of experiment: Cytochrome P450 Family 3 Subfamily A Member 4 (CYP3A4) small molecule antagonists: luciferase reporter qHTS assay (AID 1671201). Further: nearly all actives have a fitted effect of over 50% in size. Further: potency means the concentration at half of the fitted maximal effect. On activity change, negative = inhibition: series mostly up to about 120 µM. In a few lines:
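P450-Glo CYP3A4 luminescent assay: compounds preincubated 10 min at room temperature with enzyme and proluciferin substrate, NADPH regeneration added, 1 h room-temperature reaction, stopped with luciferin detection reagent; luminescence read after 20 min. Ketoconazole positive control.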

Assay [11] addresses Cytochrome P450 1A2 (Homo sapiens) (UniProt P05177). As to the kind of experiment: Cytochrome P450 Family 1 Subfamily A Member 2 (CYP1A2) small molecule antagonists: luciferase reporter qHTS assay (AID 1671199). Further: nearly all actives have a fitted effect of over 50% in size. Further: potency means the concentration at half of the fitted maximal effect. On activity change, negative = inhibition: series mostly up to about 120 µM. In a few lines: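 Inhibition of CYP1A2 conversion of proluciferin to luciferin, detected by luminescence. Reaction run 1 h at room temperature with NADPH regeneration after brief compound preincubation.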
On the % scale 0 is the no-effect control and ±100 the full control effect.

Cytochrome P450 3A4 (Homo sapiens), sequence (P08684 whole entry, looked up): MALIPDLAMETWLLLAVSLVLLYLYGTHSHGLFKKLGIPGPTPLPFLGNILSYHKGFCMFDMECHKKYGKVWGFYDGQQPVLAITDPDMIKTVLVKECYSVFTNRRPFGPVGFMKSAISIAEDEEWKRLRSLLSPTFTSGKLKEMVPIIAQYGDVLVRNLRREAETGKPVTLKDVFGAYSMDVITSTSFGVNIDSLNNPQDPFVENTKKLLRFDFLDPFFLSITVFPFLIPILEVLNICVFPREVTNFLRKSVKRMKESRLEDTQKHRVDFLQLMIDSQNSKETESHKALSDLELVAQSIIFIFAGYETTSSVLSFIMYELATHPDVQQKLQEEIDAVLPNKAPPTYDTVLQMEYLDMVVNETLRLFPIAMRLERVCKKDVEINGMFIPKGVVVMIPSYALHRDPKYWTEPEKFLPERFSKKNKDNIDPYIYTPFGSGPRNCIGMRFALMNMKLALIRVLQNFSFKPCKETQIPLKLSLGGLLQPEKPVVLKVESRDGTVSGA
Cytochrome P450 2C19 (Homo sapiens), sequence (P33261 whole entry, looked up): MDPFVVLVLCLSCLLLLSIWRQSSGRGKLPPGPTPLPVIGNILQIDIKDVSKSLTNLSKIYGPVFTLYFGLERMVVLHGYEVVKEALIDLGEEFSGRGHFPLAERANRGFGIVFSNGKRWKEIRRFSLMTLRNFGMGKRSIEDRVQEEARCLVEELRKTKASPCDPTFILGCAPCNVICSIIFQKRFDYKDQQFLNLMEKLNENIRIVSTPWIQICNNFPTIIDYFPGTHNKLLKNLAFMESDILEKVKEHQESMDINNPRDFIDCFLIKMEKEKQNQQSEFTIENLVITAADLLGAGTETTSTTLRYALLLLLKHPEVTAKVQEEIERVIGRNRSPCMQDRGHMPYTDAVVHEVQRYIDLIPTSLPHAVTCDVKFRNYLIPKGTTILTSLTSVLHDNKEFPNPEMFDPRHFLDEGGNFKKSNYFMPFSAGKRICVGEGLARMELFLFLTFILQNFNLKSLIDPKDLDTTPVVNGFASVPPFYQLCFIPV
Cytochrome P450 1A2 (Homo sapiens), sequence (P05177 whole entry, looked up): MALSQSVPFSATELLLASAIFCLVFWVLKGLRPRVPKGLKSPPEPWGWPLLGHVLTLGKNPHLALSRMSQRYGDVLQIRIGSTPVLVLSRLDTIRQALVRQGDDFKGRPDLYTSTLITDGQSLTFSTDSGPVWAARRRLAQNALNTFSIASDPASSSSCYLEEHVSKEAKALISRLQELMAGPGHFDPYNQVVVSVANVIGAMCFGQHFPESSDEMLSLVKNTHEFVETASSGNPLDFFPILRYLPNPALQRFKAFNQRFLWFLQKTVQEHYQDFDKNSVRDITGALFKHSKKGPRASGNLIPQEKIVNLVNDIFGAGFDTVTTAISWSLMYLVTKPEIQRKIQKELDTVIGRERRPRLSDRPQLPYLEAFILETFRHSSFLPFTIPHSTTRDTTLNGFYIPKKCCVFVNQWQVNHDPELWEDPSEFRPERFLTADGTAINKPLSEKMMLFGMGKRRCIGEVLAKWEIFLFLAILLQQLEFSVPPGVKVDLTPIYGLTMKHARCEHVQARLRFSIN
Cytochrome P450 2D6 (Homo sapiens), sequence (P10635 whole entry, looked up): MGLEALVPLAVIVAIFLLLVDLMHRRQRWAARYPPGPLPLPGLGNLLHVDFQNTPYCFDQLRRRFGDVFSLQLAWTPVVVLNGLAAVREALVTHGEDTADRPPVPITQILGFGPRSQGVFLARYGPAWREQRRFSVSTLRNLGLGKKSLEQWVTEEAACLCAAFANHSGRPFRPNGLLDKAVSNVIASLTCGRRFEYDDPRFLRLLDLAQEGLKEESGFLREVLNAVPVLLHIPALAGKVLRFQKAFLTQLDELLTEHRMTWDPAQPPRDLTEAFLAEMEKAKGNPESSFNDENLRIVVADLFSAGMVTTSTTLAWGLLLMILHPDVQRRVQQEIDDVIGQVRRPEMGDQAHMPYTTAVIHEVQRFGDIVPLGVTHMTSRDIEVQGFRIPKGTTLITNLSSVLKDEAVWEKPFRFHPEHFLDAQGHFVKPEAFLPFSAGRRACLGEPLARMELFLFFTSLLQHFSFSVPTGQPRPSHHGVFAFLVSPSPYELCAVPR
Cytochrome P450 2C9 (Homo sapiens), sequence (P11712 whole entry, looked up): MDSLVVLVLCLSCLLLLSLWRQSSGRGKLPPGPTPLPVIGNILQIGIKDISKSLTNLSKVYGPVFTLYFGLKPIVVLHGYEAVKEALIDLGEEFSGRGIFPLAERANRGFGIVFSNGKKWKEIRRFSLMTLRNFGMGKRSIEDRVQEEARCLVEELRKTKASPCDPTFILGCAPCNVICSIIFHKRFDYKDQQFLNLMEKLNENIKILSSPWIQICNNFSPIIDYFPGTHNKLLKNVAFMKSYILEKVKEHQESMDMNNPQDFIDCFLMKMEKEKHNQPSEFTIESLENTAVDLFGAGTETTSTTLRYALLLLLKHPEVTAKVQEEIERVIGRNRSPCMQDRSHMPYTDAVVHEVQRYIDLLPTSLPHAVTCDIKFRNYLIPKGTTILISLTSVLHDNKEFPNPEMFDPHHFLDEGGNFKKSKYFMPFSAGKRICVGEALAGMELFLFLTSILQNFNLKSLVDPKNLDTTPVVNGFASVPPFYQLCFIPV
Voltage-gated inwardly rectifying potassium channel KCNH2 (Homo sapiens), sequence (Q12809 whole entry, looked up): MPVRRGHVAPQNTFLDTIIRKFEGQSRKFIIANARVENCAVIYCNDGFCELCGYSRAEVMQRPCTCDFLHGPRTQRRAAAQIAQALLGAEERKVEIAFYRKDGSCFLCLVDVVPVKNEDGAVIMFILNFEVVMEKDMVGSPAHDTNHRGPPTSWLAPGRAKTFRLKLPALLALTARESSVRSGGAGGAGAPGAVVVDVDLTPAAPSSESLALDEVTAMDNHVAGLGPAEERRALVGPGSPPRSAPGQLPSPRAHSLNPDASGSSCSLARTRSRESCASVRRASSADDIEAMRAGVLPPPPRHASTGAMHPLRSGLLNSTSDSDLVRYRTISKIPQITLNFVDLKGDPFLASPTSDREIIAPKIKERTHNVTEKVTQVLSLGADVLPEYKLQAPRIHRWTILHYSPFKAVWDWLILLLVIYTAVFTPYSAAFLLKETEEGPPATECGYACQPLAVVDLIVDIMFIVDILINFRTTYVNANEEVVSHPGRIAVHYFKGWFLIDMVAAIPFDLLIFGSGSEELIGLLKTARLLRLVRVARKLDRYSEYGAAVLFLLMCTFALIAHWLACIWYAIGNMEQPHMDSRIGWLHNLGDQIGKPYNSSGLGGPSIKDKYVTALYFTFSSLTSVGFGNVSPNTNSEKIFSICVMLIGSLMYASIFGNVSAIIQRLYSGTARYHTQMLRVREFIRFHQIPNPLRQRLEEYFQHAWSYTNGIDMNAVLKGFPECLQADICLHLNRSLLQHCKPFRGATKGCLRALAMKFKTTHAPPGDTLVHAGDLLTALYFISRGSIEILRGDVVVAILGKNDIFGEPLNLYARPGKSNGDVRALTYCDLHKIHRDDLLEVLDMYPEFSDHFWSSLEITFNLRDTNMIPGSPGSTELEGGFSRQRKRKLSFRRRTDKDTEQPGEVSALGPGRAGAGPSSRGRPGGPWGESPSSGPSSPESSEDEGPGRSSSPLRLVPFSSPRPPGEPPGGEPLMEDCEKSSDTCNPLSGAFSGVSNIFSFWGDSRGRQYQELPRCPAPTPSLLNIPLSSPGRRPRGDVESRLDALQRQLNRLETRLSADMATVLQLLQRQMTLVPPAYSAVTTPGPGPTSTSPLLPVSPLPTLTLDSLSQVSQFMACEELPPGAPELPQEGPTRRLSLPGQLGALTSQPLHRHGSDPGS

In the case of `CCc1cccc(CC)c1NC(=O)C(=O)O`, the Potency result in assay [1], in assay [2], in assay [3], in assay [4], in assay [5] and in [6] was “inactive” throughout. Also, the Potency result in assay [7], in assay [8], in assay [9] and in assay [10] was “inactive” throughout.

With `CCCCCCCCCCCC(=O)N(CC)CC`, the Potency entry in assay [1], in assay [2], in [3], in assay [4], in assay [6] and in [7] was “inactive” throughout. In addition, the Potency result in assay [9] and in assay [10] was “inactive” throughout. For the same molecule, the results for the Potency in [5] and in [8] were 21.7 µM (active) and 50.2 µM (active), respectively.

`O=CC1CC1`: the Potency entry in assay [1], in [2], in [3], in [4], in assay [5] and in assay [6] was “inactive” each time. Also, the Potency result in assay [7], in assay [8], in assay [11], in assay [9] and in [10] was “inactive” each time.

For the molecule `CCCCCCCCC(C)=O`, the Potency result in assay [1], in assay [2], in assay [3], in [4], in [5] and in assay [6] was “inactive” throughout. Moreover, the Potency result in assay [7], in assay [8], in [11], in [9] and in assay [10] was “inactive” in each case.

Take `C[Si](C)(C)Cl`: the Potency result in assay [1], in [2], in assay [3], in [4], in assay [5] and in [6] was “inactive” each time. In addition, the Potency entry in [7], in assay [8], in assay [9] and in assay [10] was “inactive” each time.

Turning to `C[Si](C)O[Si](C)C`, the Potency result in assay [1], in assay [2], in [3], in assay [4], in assay [5] and in [6] was “inactive” in each case. Further, the Potency result in assay [7], in assay [8], in assay [11], in [9] and in assay [10] was “inactive” in each case.

On to `C/C=C/c1ccc(OC)c(OC)c1`, for which the Potency entry in assay [1], in assay [2], in assay [3], in assay [4], in assay [5] and in assay [6] was “inactive” each time. Besides, in assay [9], the Potency entry was “inactive”. Moreover, the Potency is 71 µM (active) in assay [7], 35.6 µM (active) in assay [8], 25.2 µM (active) in assay [11] and 20 µM (active) in assay [10].

Regarding `COc1nccnc1CC(C)C`, the Potency result in assay [1], in assay [2], in assay [3], in assay [4], in assay [5] and in assay [6] was “inactive” throughout. Also, the Potency result in assay [7], in assay [8], in [9] and in [10] was “inactive” each time.

For the molecule `CC(C)(C)c1n[nH]c(=O)n(N)c1=O`, the Potency entry in assay [1], in assay [2], in assay [3], in assay [4], in [5] and in [6] was “inactive” in each case. In addition, the Potency entry in assay [7], in assay [8], in [11], in [9] and in assay [10] was “inactive” each time.

Consider `CCc1cccc(C)c1`, for which the Potency entry in assay [1], in assay [2], in assay [3], in assay [4], in [5] and in assay [6] was “inactive” in each case. In addition, the Potency result in [7], in assay [8], in assay [11], in assay [9] and in assay [10] was “inactive” throughout.

For the molecule `C=CC(=O)OCCC#N`, the Potency entry in assay [1], in assay [3], in assay [4], in assay [5], in [6] and in [7] was “inactive” throughout. Moreover, the Potency result in [8], in assay [11], in [9] and in [10] was “inactive” each time. The Potency in [2] is 61.5 µM (active).

Turning to `C#CC(O)CCC` (configuration not stated), the Potency entry in assay [1], in assay [2], in assay [3], in assay [4], in [5] and in assay [6] was “inactive” in each case. The Potency entry in assay [7], in assay [8], in [9] and in assay [10] was “inactive” each time.

In the case of `O=C(O)Cc1ccc(OCCNC[C@H](O)c2ccccc2)cc1`, the Potency entry in assay [1], in [2], in assay [3], in assay [4], in [5] and in assay [6] was “inactive” throughout. Also, the Potency entry in [7], in assay [8], in [11], in assay [9] and in assay [10] was “inactive” in each case.

On to `CCC(=O)CC(C)CC` (configuration not stated), for which the caspase activation in assay [1] is 1.2% [at 0.349 µM]. Moreover, the activity change, negative = cytotoxicity in assay [2] is 4.19% [at 0.349 µM]; in [4], 6.32% [at 0.349 µM]. In addition, in [3], the caspase-3/7 activation was 0.142% [at 0.349 µM]. Further, in assay [5], the activation was 2.33% [at 0.349 µM]. In addition, the activity change, negative = inhibition in assay [6] was -13% [at 0.435 µM]; in assay [7] it was -5.38% [at 0.435 µM]; in [8], -10.1% [at 0.435 µM]; in [11] it was -14.4% [at 0.435 µM]; in assay [9], 2.31% [at 0.29 µM]; in assay [10], -0.0732% [at 0.435 µM].

For `C=CC(=O)OCCN(CC)CC`, the Potency result in assay [1], in assay [2], in assay [3], in [4], in assay [5] and in [6] was “inactive” each time. For the same molecule, the Potency result in assay [7], in assay [8], in assay [11], in assay [9] and in assay [10] was “inactive” in each case.

`CCCCCCCC/C=C\CCCCCCCC(=O)N(C)CC(=O)O`: the Potency result in [1], in [3], in assay [4], in assay [5], in assay [6] and in assay [7] was “inactive” each time. Moreover, the Potency result in assay [11], in assay [9] and in assay [10] was “inactive” each time. For the same molecule, the Potency in [2] was 68.6 µM (active); in [8], 44.8 µM (active).

On to `Cc1cccc(N(C)C)c1`, for which the Potency result in assay [1], in assay [2], in assay [3], in [4], in assay [5] and in assay [6] was “inactive” in each case. The Potency entry in assay [8], in assay [11], in assay [9] and in assay [10] was “inactive” each time.

Take `CCOC(/C=C(\C)CCC=C(C)C)OCC`: the Potency entry in assay [1], in assay [2], in assay [3], in assay [4], in assay [5] and in [6] was “inactive” in each case. Besides, the Potency result in assay [8], in [11], in assay [9] and in [10] was “inactive” each time.

For `O=C=NCc1cccc(CN=C=O)c1`, the caspase activation in assay [1] was -0.106% [at 19 µM]. Besides, the results for the activity change, negative = cytotoxicity in assay [2] and in [4] were 0.691% [at 19 µM] and 9.74% [at 19 µM], respectively. Also, the caspase-3/7 activation in [3] was -0.138% [at 19 µM]. Moreover, the activation in assay [5] is 2.53% [at 19 µM]. Also, the activity change, negative = inhibition in assay [6] is -24.5% [at 23.6 µM]; in assay [11], -18.9% [at 23.6 µM]; in assay [9], 0.993% [at 15.8 µM]. For the same molecule, the figures for the Potency in assay [8] and in [10] were 6.74 µM (active) and 4.25 µM (active), respectively.

In the case of `CC(C)(C)c1cc(CCC(=O)NCCCCCCNC(=O)CCc2cc(C(C)(C)C)c(O)c(C(C)(C)C)c2)cc(C(C)(C)C)c1O`, the Potency result in assay [1], in [2], in [3], in assay [4], in assay [5] and in [6] was “inactive” each time. Also, the Potency entry in [11] and in [9] was “inactive” throughout. Also, the results for the Potency in assay [8] and in [10] were 1.42 µM (active) and 2.83 µM (active), respectively.

Regarding `Cc1cc(=O)[nH]c(=O)[nH]1`, the Potency entry in assay [1], in assay [2], in assay [3], in [4], in [5] and in assay [6] was “inactive” each time. Also, the Potency result in assay [7], in assay [8], in [11], in assay [9] and in assay [10] was “inactive” each time.

The values above are taken from PubChem BioAssay (Tox21).
